From PubChem BioAssay
Rows were chosen to be rich in hits. Some 7.5% of all compounds tested hit in one or more screens of this group.
NPC1 prom act – activates the NPC1 promoter; Huh7 NPC1 promoter luciferase reporter, 24 h; Potency, µM (highest dose often 9.22 µM), inactives show at the highest dose activation, hits mostly activators; 320,000 tested, 2.4% active; AID 485313; note: % of control where 0% means no effect; nearly all actives have a fitted effect of over 60% in size
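Luminescence read-out of NPC1 promoter-driven luciferase in stably transfected Huh7 cells; compounds delivered in DMSO and left 24 h at 37C, 5% CO2, qHTS titration format.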
FLuc modulator – firefly luciferase modulation, counter-screen for miR-21 project; purified FLuc, Km substrates, luminescence inhibition; Potency, µM (titrated, usually from 57.5 µM), for the others: top-dose activity change, negative = inhibition, usual class: inhibitors; 360,000 tested, 6.9% active;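 note: plate controls were vehicle for no effect and reference inhibitor for full effect; nearly all actives have a fitted effect of over 55% in size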
Target sequence (P08659 whole entry, looked up): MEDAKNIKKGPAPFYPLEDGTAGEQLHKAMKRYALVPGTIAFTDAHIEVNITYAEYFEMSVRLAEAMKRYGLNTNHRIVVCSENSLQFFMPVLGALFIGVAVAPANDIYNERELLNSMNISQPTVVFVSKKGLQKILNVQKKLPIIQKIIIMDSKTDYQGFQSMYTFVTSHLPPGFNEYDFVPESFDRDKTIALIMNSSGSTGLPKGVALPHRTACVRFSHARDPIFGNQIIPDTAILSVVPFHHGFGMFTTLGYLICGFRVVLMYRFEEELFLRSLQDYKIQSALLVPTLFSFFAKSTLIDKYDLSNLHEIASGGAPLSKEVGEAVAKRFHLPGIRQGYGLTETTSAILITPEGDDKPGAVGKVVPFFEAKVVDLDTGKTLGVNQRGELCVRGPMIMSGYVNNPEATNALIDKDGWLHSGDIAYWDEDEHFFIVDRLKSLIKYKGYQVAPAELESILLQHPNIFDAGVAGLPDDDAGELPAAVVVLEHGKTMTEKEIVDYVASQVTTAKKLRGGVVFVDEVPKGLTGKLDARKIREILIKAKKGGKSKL
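Purified P. pyralis luciferase, 10 nM final, with Km-level 10 uM D-luciferin and 10 uM ATP in 50 mM Tris acetate pH 7.5, 10 mM Mg acetate, 0.01% Tween-20, 0.05% BSA; 6-point qHTS titration about 60 µM downward; luminescence read.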
Rab9 promoter act – activates the Rab9 promoter. Huh7 Rab9 promoter-luciferase reporter, luminescence, 24 h. Potency, µM (highest dose often 9.22 µM), for inactives: at the top dose activation, negative = inhibition, actives largely listed as activators. 320,000 tested, 2.8% active; note: % of control where 0% means no effect; nearly all actives have a fitted effect of over 60% in size
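Huh7 cells stably carrying a Rab9 promoter-luciferase reporter, 1500 cells per well in OP-MEM I with 10% FBS, treated with compound 24 hours at 37C. Luciferase activity read by luminescence after 10 minutes with Amplite reagent.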
SMN2 splice enh – SMN2 splice variant enhancement. HEK293 SMN2-luciferase splicing reporter, luminescence, 30-36 h. Potency, µM (highest dose often 46.1 µM), without a hit: top-dose activity change, positive = activation, usual class: activators. 210,000 tested, 2.8% active. AID 1458; note: % of control where 0% means no effect; nearly all actives have a fitted effect of over 55% in size
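HEK293 cells carry an SMN2 minigene-luciferase reporter in which exon 7 inclusion puts luciferase in frame. Cells were seeded at 2000 cells/well, attached for 10-12 hours, then exposed to compounds for 30-36 hours at 37C before ONE-Glo luminescence.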
Luc counter – counter-screen: inhibitors of Kinase-Glo firefly luciferase. Kinase-Glo luciferase, ATP luminescence, 8 min. Potency, µM (series often up to 38.3 µM), without a hit: at the highest dose activity change, negative = inhibition, usual class: inhibitors. 200,000 tested, 0.28% active; note: % is set by controls: 0 for no effect and ±100 for the full control effect; nearly all actives have a fitted effect of over 60% in size
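Recombinant Kinase-Glo luciferase, 10 uM ATP (linear range), luciferin; imidazole pH 7.2 / KCl / MgCl2 / Tween / BSA buffer; 8 min RT; luminescence.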
ELG1 genotox – inducers of genotoxicity in HEK293T ELG1-luciferase cells; HEK293T ELG1-luciferase reporter, luminescence, 16 h; Potency, µM (doses to about 46 µM), for the others: at the highest dose activity change, positive = activation, usual class: activators; 330,000 tested, 1.3% active; AID 504466; note: % of control where 0% means no effect; nearly all actives have a fitted effect of over 60% in size
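Quantitative HTS format in 1536-well plates. HEK293T ELG1-luciferase reporter cells receive test compound and are incubated 16 hr at 37 °C, 5% CO2; ONE-Glo added, 30 min room temperature, then luminescence read.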
* marks the source's active call; other numbers are inactive results; ? = inconclusive; nt = no result given; [ ] = remark or other dose. Calls come from the whole dose curve; as a rule, active = well fitted curve in the direction sought with a large enough effect; inconclusive = small, poorly fitted or top-dose-only effect, or another doubt; inactive = no such curve, though single readings can be large; an effect the other way counts as inactive or inconclusive. Potency is the fitted concentration of half-maximal effect.

SMILES | NPC1 prom act | FLuc modulator | Rab9 promoter act | SMN2 splice enh | Luc counter | ELG1 genotox
CCC(=NCc1ccco1)c1c(C(F)(F)F)[nH]n(-c2nc3ccccc3s2)c1=O | ? | 7.6µM* | ? | 17% | -8% | 9.2µM*
CCc1ccc(NC(=O)c2noc3c2CCCCC3)cc1 | 0.71µM* | 2.1µM* | 0.63µM* | 10µM* | 8% | ?
COc1cc(OC)cc(C(=O)Nc2ccccc2N2CCOCC2)c1 | -1% | 2% | 4% | -24% | -4% | 0%
COc1ccc(-c2csc(/C(C#N)=C(\O)CSc3nccn3C)n2)cc1OC | -2% | -8% | 1% | -7% | -2% | 4%
c1cc(CNc2ccc3c(c2)OCCO3)ccn1 | 0% | ? | 1% | 11% | -2% | 18µM*
COc1ccc(CCC(=O)Nc2cnc3ccccc3c2)cc1 | 0% | ? | -3% | nt | nt | 2%
COc1c(Cl)cc(Cl)cc1C(=O)Nc1ccc(CN2CCOCC2)cc1 | 2% | -15% | -7% | nt | nt | -2%
O=C(Nc1cccc(Cl)c1)NC1CC2CCC1C2 (stereo not drawn) | 26% | 24µM* | 16% | nt | nt | 10%
O=C(CC1C(=O)NCCN1CC1CCCCC1)NCc1cc(F)ccc1F (stereo not drawn) | -7% | -1% | 1% | nt | -1% | 0%
O=c1c(Cl)c(NCCCO)cnn1-c1nc2ccccc2[nH]1 | ? | 12µM* | ? | ? | 11µM* | 16µM*
C=CCNC(=S)NNC(=O)COc1ccc(Br)cc1 | 3% | -17% | -4% | 1% | 0% | 0%
COc1cc(C(=O)Nc2nc3ccccc3[nH]2)ccc1OC(F)F | 1.4µM* | 11µM* | 2.8µM* | nt | nt | ?
CS(=O)(=O)N1N=C(c2ccccc2)CC1c1cccs1 (stereo not drawn) | 16% | -3% | 3% | -3% | 4% | 2%
O=C(NC(=S)Nc1ccc(Cc2ccncc2)cc1)c1ccc(F)cc1 | -9% | -18% | 5% | -34% | -2% | -2%
N#Cc1cc2cc3c(cc2nc1SCC(=O)N1CCOCC1)OCO3 | 1.3µM* | nt | 1.6µM* | nt | nt | 3.7µM*
O=C(NNC1=NS(=O)(=O)c2ccccc21)c1ccccc1Cl | 4% | 17µM* | -9% | nt | 1% | 6%
O=C(N[C@@H](Cc1c[nH]c2ccccc12)C(=O)O)c1ccc(Cl)cc1 | -1% | 17µM* | 12% | 6% | 2% | -4%
COc1ccc(Nc2nc(-c3c[nH]c4ccccc34)cs2)cc1 | 23% | 15µM* | 20% | ? | -1% | 13%
CC(C)c1cc(C(=O)N/N=C/c2ccoc2)cs1 | ? | 12µM* | ? | nt | nt | ?
COC(=O)/C=C/c1ccc(OC(=O)OC)c(OC(=O)OC)c1 | -10% | -20% | -12% | 14µM* | 1% | 10%
Cc1ccc(-n2nc3c(=O)n(CCCC(=O)NC4CCC(C)CC4)nc(C)c3c2C)cc1 (stereo not drawn) | -5% | -1% | -5% | nt | nt | 1%[9.26 µM]
CC(=O)NS(=O)(=O)c1ccc(NC(=O)c2cc(-c3ccc(C)c(C)c3)nc3ccccc23)cc1 | 13% | 1.3µM* | 10% | 2% | -1% | 3%
CCC/C=C(\CCC)C(NP(=O)(c1ccccc1)c1ccccc1)c1ccc(C(F)(F)F)cc1 (stereo not drawn) | nt | nt | nt | -29% | -6% | nt
CC(C)(C)C1CCc2c(sc(NC(=O)CCC(=O)O)c2C(=O)Nc2ccccc2C(F)(F)F)C1 (stereo not drawn) | nt | ? | nt | -2% | nt | nt
C/C=C/C=C/C(=O)Nc1nccs1 | 4% | ? | ? | -6%[1.84 µM] | -3% | 11%
SMILES | NPC1 prom act | FLuc modulator | Rab9 promoter act | SMN2 splice enh | Luc counter | ELG1 genotox
Cc1nc2ccc(NC(=O)c3ccc(Cl)nc3)cc2s1 | 14% | ? | 21% | nt | nt | 1%
Cn1c(O)c(C=Nc2ccc(Br)cc2)sc1=O | ? | ? | 4.5µM* | 2.8µM* | -8% | ?
CC(C)(C)C1CCc2onc(C(=O)Nc3sc4c(c3C#N)CCCC4)c2C1 (stereo not drawn) | nt | ? | nt | 9% | nt | nt
COC(c1ccccc1)c1nnc(CCC(=O)N(C)CCOc2ccccc2)o1 (stereo not drawn) | 17% | 27µM* | 28% | 12% | 3% | ?
CNC(=S)N/N=C/c1c(C)nn(-c2ccc(F)cc2)c1Cl | -3% | -3% | -4% | 11% | -1% | 15%
Cc1cc(Cl)c2oc(C(=O)N3CCN(c4cccc(C)n4)CC3)c(C)c2c1 | 3.5µM* | 15µM* | ? | nt | nt | ?
CC1CCCN(C(=O)CNS(=O)(=O)c2cccs2)C1 (stereo not drawn) | 11% | -5% | 6% | nt | nt | 6%
COCCNc1nnc(SC(C)C(=O)Nc2c(C)n(C)n(-c3ccccc3)c2=O)s1 (stereo not drawn) | -3% | 7% | 0% | nt | nt | -2%
CC(C)C(=O)Nc1cccc(NC(=O)CCN2C(=O)c3ccccc3S2(=O)=O)c1 | 0% | 0% | 1% | 5% | 0% | -2%
O=C(N/N=C/c1cn(-c2cccs2)nc1-c1ccccc1)c1ccccc1Cl | 6% | 12µM* | -3% | 20µM* | 1% | 5%
O=C(NC1CCS(=O)(=O)C1)c1cccc(Cl)c1 (stereo not drawn) | -7% | 4% | -4% | nt | nt | 2%
CC(=O)Nc1ccc(C(=O)OCC(=O)N2CCC(Cc3ccccc3)CC2)cc1 | -1% | 0% | 19% | nt | nt | -6%
Cc1ccc2nc(N3CCN(C(=O)C4COc5ccccc5O4)CC3)sc2c1 (stereo not drawn) | nt | 8.5µM* | nt | nt | nt | nt
CCNc1nc(NCC)nc(N/N=C/c2ccc(O)c(O)c2)n1 | 26% | 21µM* | ? | ? | 1% | ?
Cc1nc(SC(C)C(=O)NCC2CCCO2)c2cc(-c3ccccc3)sc2n1 (stereo not drawn) | -2% | 12µM* | 30% | nt | nt | -10%
N#Cc1ccc(CSc2ccc(S(=O)(=O)N3CCCCCC3)cn2)cc1 | -5% | 1% | -8% | nt | nt | -6%
CC(=O)Nc1c(-c2ccccc2)c2cc(Br)ccc2[nH]c1=O | 0% | -2% | -6% | nt | nt | -4%
O=C(Nc1ccc2c(c1)CCC2)c1ccc(Cl)nc1 | 15% | 12µM* | ? | ? | -1% | ?
CC(=O)NCCc1nc2cc(NS(=O)(=O)c3ccccc3)ccc2n1C | -2% | 0% | -3% | nt | nt | -2%
Cc1ccc(-n2ncc3c(NC4CCCCC4)ncnc32)cc1 | nt | 0.43µM* | nt | nt | nt | nt
Cc1nn(-c2ccc(F)cc2)c(Cl)c1/C=N/NC(=O)c1ccc(O)cc1 | 2% | 19µM* | 0% | 9% | 0% | -3%
CS(=O)(=O)c1ccc2nc(NC(=O)c3ccccc3Cl)sc2c1 | 20% | 17µM* | 21% | nt | nt | 11%
Cc1ccc(NC(=O)Nc2ccc3c(c2)CCC3)cc1C | 30% | 1% | 29% | nt | nt | 14%
CNS(=O)(=O)c1cccc(C(=O)OCC(=O)c2cc(C)n(CC3CCCO3)c2C)c1 (stereo not drawn) | 2.5µM* | 1.3µM* | 2.8µM* | nt | nt | ?
Cc1ccn2c(CN3CCOCC3)c(-c3ccccc3)nc2c1 | 19% | ? | ? | 20µM* | 1% | 20%
Cc1cc(C)n2nc(-c3ccsc3-n3c(C)ccc3C)cc2n1 | -1% | -2% | 5% | 6% | 7% | 5%
COc1cc(OC)c(-c2nc3cnccc3n2C)cc1OC | -6% | -2% | -3% | ? | 2% | 11%
COc1ccc(C2CC(c3ccc(C)cc3)=NN2C(=O)CCC(=O)O)cc1OC (stereo not drawn) | -2% | 3% | 1% | nt | nt | 0%
